Several values for one entry are separate records, joined by “and”; a condition that tells them apart may be missing. Equal entries are not always repeated. This is part of a sample that, as a whole, favours compounds with a hit. Of some 83,000 tested, about 20% had one in any assay.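 Step 1: grow cells in 96-well plates. Step 2: add test compound at a single concentration. Step 3: incubate 48 h. Step 4: record percent growth.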 Values without a mark were called inactive. Activity calls are given as the source filed them. *1 amine or outer side, *2 acyl side, *3 side chain or, on linkers, in order; H or OH if unused. Where a SMILES comes first, the peptide text is derived from it. [ ]: non-standard residue; d: D form. The star is where a group is joined. X5 = CCC(=O)CC1CC(C)CC(C(=O)[*:2])N1[*:1]; X4 = CCCCCCCCC(C)C(=O)*; Aib = CC(C)(N)C(=O)O; X6 = CC(CN(C)CCO)N*
tested on: UACC-62 melanoma; experiment: NCI-60 one-dose screen, 48 h (100 = growth as untreated, 0 = no growth, -100 = all killed); settings: 10 µM unless noted
Method: Growth inhibition of the UACC-62 human tumor cell line is measured as a screen for anti-cancer activity. Cells are grown in 96 well plates and exposed to the test compound for 48 hours. Compounds are tested at a single concentration, which is 10^-5 M for most compounds. The reported endpoint is percent growth (GI% or GIPRCNT), where numbers from 0 - 100% represent growth inhibition, and numbers from -100% - 0 represent cell death. For example, a value of 40 represents 60% growth inhibition. A value of 0 means no net growth occurred over the course of the experiment. A value of -40 indicates 40% of cells at the beginning of the experiment died by the end of the experiment. A value of -100 means all cells are dead at the end of the experiment.
NCI-60 Human Tumor Cell Lines Screen was performed using the standard one-dose NCI protocol, which is described in more detail at https://dtp.cancer.gov/discovery_development/nci-60/default.htm.
Compounds with GIPRCNT values below 10 were considered active. Activity score was based on GIPRCNT using the following formula: […]
Score is 0 for GIPRCNT values of 100 or above, 50 for GIPRCNT values of 0, and 100 for GIPRCNT values of -100.

**Q.** How did the growth turn out when `OC(Cc1cc(CC(O)(C(F)(F)F)C(F)(F)F)nc(CC(O)(C(F)(F)F)C(F)(F)F)c1)(C(F)(F)F)C(F)(F)F` was run?
**A.** -10.6% (active)

**Q.** With `COc1ccc(Nc2nc3ccc(C(F)(F)F)cc3nc2C(=O)O)cc1` as the compound, how does the growth read?
**A.** -46.2% [100 µM] (active) and -91.5% [100 µM] (active)

**Q.** `CC(=O)N1CC(=O)NC1=S` was tested. Which growth did it give?
**A.** 96.1%

**Q.** `S=C=Nc1ccc(N2CCOCC2)cc1` was tested. Which growth did it give?
**A.** 82.1%

**Q.** Which growth does the source give for `CC(C)c1ccc(Nc2n[nH]c(=S)s2)cc1` here?
**A.** 99%

**Q.** How did the growth turn out when `NC(CS/C(Cl)=C/Cl)C(=O)O` (stereo not given) was run?
**A.** 77.4%

**Q.** With `O=C1/C(=C\c2ccc([N+](=O)[O-])cc2)CS(=O)(=O)C/C1=C/c1ccc([N+](=O)[O-])cc1` as the compound, how does the growth read?
**A.** -90.7% (active)

**Q.** `CCN(CC)CC(O)c1cc(-c2ccc(Cl)cc2)nc2cc(Cl)ccc12` (stereo not given) was tested. Which growth did it give?
**A.** -56.6% (active)

**Q.** Which growth does the source give for `Cc1cc2cccnc2c2ncccc12` here?
**A.** 0.859% (active)

**Q.** Which growth does the source give for `CC1=CC[C@@H]2[C@@H](CC[C@@]2(C)O)C(C)(C)[C@H]1CC[C@@H]1[C@@]2(C)CCC(=O)C(C)(C)O[C@@H]2CC[C@]1(C)O` here?
**A.** -76.1% [100 µM] (active) and -100% [100 µM] (active)

**Q.** Which growth does the source give for `Oc1ccc(Br)cc1Sc1cc(Br)ccc1O` here?
**A.** 7.3% (active)

**Q.** `N=C(N)Sc1cccc[n+]1[O-]` was tested. Which growth did it give?
**A.** 23.2%

**Q.** With `O=[n+]1c2ccccc2n([O-])c2cc(Cl)ccc21` as the compound, how does the growth read?
**A.** 81%

**Q.** `Cc1cccc2c(N)c3ccccc3nc12` was tested. Which growth did it give?
**A.** -57.6% (active)

**Q.** For `CC1(C)OC2C(COC(c3ccccc3)(c3ccccc3)c3ccccc3)OC(c3c[nH]c4c(N)ncnc34)C2O1` (stereo not given), which growth is on record?
**A.** 65.2%

**Q.** Which growth does the source give for `Cc1nn(CCO)c(C)c1N=[N+]([O-])c1c(C)nn(CCO)c1C` here?
**A.** 61%

**Q.** How did the growth turn out when `CC1(C=O)CCC23COC4(CCC5C6(C)CCC(OC7OCC(OC8OC(CO)C(O)C(OC9OC(CO)C(O)C(O)C9O)C8OC8OCC(O)C(O)C8O)C(O)C7OC7OC(CO)C(O)C(O)C7O)C(C)(C)C6CCC5(C)C4(C)CC2O)C3C1` (stereo not given) was run?
**A.** -69% [100 µM] (active) and -57.3% [100 µM] (active)

**Q.** With `OC(c1cc(C23CC4CC(CC(C4)C2)C3)nc2c(Cl)cc(Cl)cc12)C1CCCCN1` (stereo not given) as the compound, how does the growth read?
**A.** -44.1% (active)

**Q.** `Cc1ccc2cccc(OC(=O)Nc3cccc(C(F)(F)F)c3)c2n1` was tested. Which growth did it give?
**A.** 60.8%

**Q.** `COC(=O)c1ccc(=O)c2nc3/c(=C/O)c(O)cc(=O)c3[nH]c12` was tested. Which growth did it give?
**A.** -3.09% (active)

**Q.** How did the growth turn out when `Cc1ccc2c(c1)sc(-c1ccc(N(C)C)cc1)[n+]2C` was run?
**A.** 8.89% (active)

**Q.** How did the growth turn out when `COc1ccc2c(c1)C(OC)C1c3c(cc4c(c3-2)OCO4)CCN1C` (stereo not given) was run?
**A.** -93.1% [100 µM] (active) and -89.5% [100 µM] (active)

**Q.** Which growth does the source give for `O=C(CCl)N(c1ccccc1)c1ccccc1` here?
**A.** 95.6%

**Q.** Which growth does the source give for `Cn1c(-c2ccccc2)c(/C=C/C2=[N+](C)c3ccccc3C2(C)C)c2ccccc21` here?
**A.** -3.73% (active)

**Q.** For `Cc1ccc(/C=N/Nc2cc(C)c3cccc(C)c3n2)s1`, which growth is on record?
**A.** -91.7% [100 µM] (active) and -100% [100 µM] (active)

**Q.** For `CN(C)CC(C)(CN(C)C)C(=O)/C=C/c1c(Cl)cccc1Cl`, which growth is on record?
**A.** 20.1%

**Q.** How did the growth turn out when `NCCCN(CCCN)CCCNCc1c2ccccc2c(CNCCCN(CCCN)CCCN)c2ccccc12` was run?
**A.** 98.2%

**Q.** For `O=Cc1ccc(-c2ccc(-c3ccc(CO)s3)o2)s1`, which growth is on record?
**A.** -65% [100 µM] (active) and -100% [100 µM] (active)

**Q.** Which growth does the source give for `CCC1C[N+]2=C(c3cc(OC)c(OC)cc3CC2)c2c1cc1n2CCc2cc(OC)c(OC)cc2-1` (stereo not given) here?
**A.** 18.7%

**Q.** `CN1CCC(c2ccccc2)(c2ccccc2)C(=O)C1` was tested. Which growth did it give?
**A.** 93.6%

**Q.** For `CC(C)(C)CC(C)(C)c1ccc(OCCOCCSC(=N)N)cc1`, which growth is on record?
**A.** 75.7%

**Q.** How did the growth turn out when `Cc1nnc(N/N=C/c2ccc([N+](=O)[O-])o2)[nH]c1=O` was run?
**A.** 10.6%

**Q.** Which growth does the source give for `CCNc1nnnn1CC` here?
**A.** 106%

**Q.** With `CCCCCCCCC(C)C(=O)N1CCCC1C(=O)N1C(CC(=O)CC)CC(C)CC1C(=O)NC(C)C(=O)NC(C)(C)C(=O)NC(C)(C)C(=O)NC(C(=O)NC(C)C(=O)NC(C)(C)C(=O)NC(C)(C)C(=O)NC(C)CN(C)CCO)C(C)CC` (stereo not given) (X4-P[X5]A[Aib][Aib]IA[Aib][Aib]-X6; configuration not given here) as the compound, how does the growth read?
**A.** -66.1% (active)

**Q.** Which growth does the source give for `O=[N+]([O-])C=C(c1ccccc1)c1ccccc1` here?
**A.** 56.9%

**Q.** `Cc1c(O)ccc(SC#N)c1C` was tested. Which growth did it give?
**A.** 94.6%

**Q.** With `NNc1cccc([N+](=O)[O-])c1` as the compound, how does the growth read?
**A.** 77.2%

**Q.** With `CN=C(N)N/N=C(\C)c1ccc2c(c1)Cc1ccccc1-2` as the compound, how does the growth read?
**A.** -80.2% (active)

**Q.** For `Oc1c(Cl)cc(Cl)cc1C=NCC1CCC(CN=Cc2cc(Cl)cc(Cl)c2O)CC1` (stereo not given), which growth is on record?
**A.** 97.7%

**Q.** How did the growth turn out when `O=C(Cc1nc2cc(Cl)c(Cl)cc2nc1CC(=O)c1ccccc1)c1ccccc1` was run?
**A.** 56.9%

Source: PubChem BioAssay (NCI)
